Results published in the antibiotic and cytotoxicity screens of Wong et al. (2023).
Screen size: about 39,000 compounds; about 1,500 (3.8%) were called active. The sample as a whole holds a higher share of actives than the screen did.

tested on: HSkMC (human skeletal muscle cells); test: cytotoxicity call (relative viability < 0.9); settings: 10 µM

Structure (SMILES)	cytotoxicity call
C[C@@H]1CN([C@@H](C)CO)C(=O)Cc2cc(NC(=O)Cc3cn(C)c4ccccc34)ccc2O[C@@H]1CN(C)S(=O)(=O)c1cn(C)cn1	inactive
CCCCN(CCCC)CCCOC(=O)c1ccc(N)cc1.O=S(=O)(O)O	inactive
COC1C=COC2(C)Oc3c(C)c(O)c4c(O)c(c(C=NN5CCN(C)CC5)c(O)c4c3C2=O)NC(=O)C(C)=CC=CC(C)C(O)C(C)C(O)C(C)C(OC(C)=O)C1C (configuration not stated)	inactive
COc1ccc(S(=O)(=O)Nc2ccc3c(c2)C(=O)N([C@H](C)CO)C[C@H](C)[C@H](CN(C)Cc2ccc(C(F)(F)F)cc2)OCCCC[C@H](C)O3)cc1	active
C[C@H](CO)N1C[C@H](C)[C@H](CN(C)S(=O)(=O)c2cccs2)Oc2ccc(NS(=O)(=O)c3cn(C)cn3)cc2C1=O	inactive
C[C@@H]1CN([C@H](C)CO)C(=O)c2cccc(NC(=O)C3CC3)c2O[C@@H]1CN(C)Cc1ccc(-c2ccccc2)cc1	inactive
COc1ccc(C#Cc2cnc3c(c2)C(=O)N([C@H](C)CO)C[C@H](C)[C@@H](CN(C)C(=O)CC2CC2)O3)cc1	inactive
CN(C)N(C)C(=O)[C@@]1(Cc2ccccc2)CCCN(C(=O)[C@@H](Cc2c[nH]c3ccccc23)NC(=O)C(C)(C)N)C1	inactive
C[C@H](CO)N1C[C@H](C)[C@H](CN(C)S(C)(=O)=O)Oc2ccc(NC(=O)Nc3ccc(F)cc3)cc2CC1=O	inactive
Cc1ccc(S(=O)(=O)Nc2ccc3c(c2)C(=O)N([C@@H](C)CO)C[C@H](C)[C@@H](CN(C)C(=O)Nc2ccc(F)cc2)OCCCC[C@H](C)O3)cc1	inactive
C[C@@H]1CN([C@H](C)CO)C(=O)c2cccc(NS(=O)(=O)c3cn(C)cn3)c2O[C@H]1CN(C)C(=O)Nc1ccc2c(c1)OCO2	inactive
C[C@H]1CN([C@@H](C)CO)C(=O)Cc2cc(NS(=O)(=O)c3ccccc3)ccc2O[C@H]1CN(C)Cc1ccc(Cl)c(Cl)c1	inactive
COc1ccc(CN(C)C[C@H]2Oc3ccc(NC(=O)CCN4CCOCC4)cc3C(=O)N([C@H](C)CO)C[C@H]2C)cc1	inactive
Clc1cccn2nnnc12	inactive
CC(C)NC(=O)N(C)C[C@H]1Oc2ccc(NC(=O)Cn3cnnn3)cc2CC(=O)N([C@H](C)CO)C[C@@H]1C	inactive
COc1ccc(CN(C)C[C@H]2Oc3ccc(NC(=O)Nc4ccc(C(F)(F)F)cc4)cc3C(=O)N([C@H](C)CO)C[C@H]2C)cc1	inactive
C[C@@H]1CN([C@@H](C)CO)C(=O)c2cc(NC(=O)Nc3ccc(F)cc3)ccc2O[C@@H]1CN(C)Cc1ccc(C(F)(F)F)cc1	active
C[C@@H]1CN([C@@H](C)CO)C(=O)c2cc(NC(=O)Nc3ccc(C(F)(F)F)cc3)ccc2O[C@@H]1CN(C)Cc1ccc(Oc2ccccc2)cc1	active
C[C@@H]1CN([C@H](C)CO)C(=O)Cc2cc(NS(=O)(=O)c3cn(C)cn3)ccc2O[C@H]1CN(C)CC1CC1	inactive
COc1ccc(NC(=O)N(C)C[C@@H]2OCCCC[C@@H](C)Oc3ccc(NC(=O)c4ccccc4)cc3C(=O)N([C@@H](C)CO)C[C@H]2C)cc1	inactive
C[C@H](NC(=O)c1c(N)nn2cccnc12)c1cc2cccc(C#Cc3cnn(C)c3)c2c(=O)n1-c1ccccc1	active
Cc1noc(C)c1NC(=O)N(C)C[C@@H]1Oc2ccc(NS(=O)(=O)c3cn(C)cn3)cc2C(=O)N([C@H](C)CO)C[C@@H]1C	inactive
C[C@@H]1CCCCO[C@H](CN(C)Cc2ccc(Cl)c(Cl)c2)[C@@H](C)CN([C@H](C)CO)C(=O)c2cc(NC(=O)c3ccccc3)ccc2O1	inactive

Structure (SMILES)	cytotoxicity call
C[C@H](CO)N1C[C@H](C)[C@@H](CN(C)C(=O)Nc2cccc3ccccc23)Oc2ccc(NC(=O)Nc3ccc4c(c3)OCO4)cc2CC1=O	active
C=CC1=C(C)c2cc3[nH]c(cc4nc(cc5[nH]c(cc1n2)c(C)c5CCC(=O)O)C(CCC(=O)O)=C4C)c(C)c3C=C	inactive
C[C@H](CO)N1C[C@H](C)[C@H](CN(C)S(=O)(=O)c2ccc(F)cc2)Oc2c(NC(=O)Nc3cccc4ccccc34)cccc2C1=O	active
C[C@@H]1CN([C@H](C)CO)C(=O)c2cccc(NC(=O)Nc3ccc(C(F)(F)F)cc3)c2O[C@@H]1CN(C)C(=O)Nc1ccc(C(F)(F)F)cc1	active
C[C@H]1CN([C@@H](C)CO)C(=O)Cc2cc(NS(=O)(=O)c3ccc(Cl)cc3)ccc2O[C@@H]1CN(C)Cc1ccc(Cl)c(Cl)c1	inactive
C[C@H](CO)N1C[C@H](C)[C@H](CN(C)CC2CCCCC2)Oc2ccc(NC(=O)Cn3cnnn3)cc2C1=O	inactive
Cc1noc(C)c1NC(=O)Nc1ccc2c(c1)C(=O)N([C@@H](C)CO)C[C@@H](C)[C@H](CN(C)Cc1ccc(Cl)c(Cl)c1)OCCCC[C@H](C)O2	inactive
CC(C)NC(=O)N(C)C[C@@H]1Oc2ccc(NS(=O)(=O)c3ccccc3)cc2C(=O)N([C@@H](C)CO)C[C@@H]1C	inactive
C[C@@H]1CN([C@H](C)CO)C(=O)Cc2cc(NC(=O)Nc3ccc(C(F)(F)F)cc3)ccc2O[C@@H]1CN(C)Cc1ccc(C(=O)O)cc1	inactive
COc1ccc(S(=O)(=O)Nc2ccc3c(c2)C(=O)N([C@@H](C)CO)C[C@@H](C)[C@H](CN(C)C(=O)NC(C)C)O3)cc1	inactive
C[C@@H]1CCCCO[C@@H](CN(C)C(=O)C2CCCCC2)[C@@H](C)CN([C@@H](C)CO)C(=O)c2cc(NC(=O)C3CCCCC3)ccc2O1	inactive
C[C@@H]1CN([C@@H](C)CO)C(=O)Cc2cc(NC(=O)C3CC3)ccc2O[C@H]1CN(C)Cc1ccc2c(c1)OCO2	inactive
COc1ccc2c3c([nH]c2c1)[C@H](CO)N(C[C@]13CCN(CC1)C(=O)Nc1cccc(c1)F)C(=O)c1ccc(cc1)F	inactive
C[C@H](CO)N1C[C@H](C)[C@H](CN(C)Cc2ccc(Oc3ccccc3)cc2)Oc2c(NC(=O)Nc3cccc4ccccc34)cccc2C1=O	inactive
C[C@@H]1CCCCO[C@H](CN(C)CC2CCCCC2)[C@H](C)CN([C@H](C)CO)C(=O)c2cc(NC(=O)c3ccccc3)ccc2O1	inactive
COc1ccc([Si](C)(C)[C@H]2[C@H](CCn3cc([C@H](O)c4ccccc4)nn3)O[C@@]3(C(=O)N(C)c4c(Br)cc(C)cc43)[C@@H]2C)cc1	inactive
C[C@H]1CN([C@@H](C)CO)C(=O)c2cccc(NC(=O)c3ccc(-c4nccs4)cc3)c2O[C@@H]1CN(C)Cc1ccccc1	inactive
C[C@H]1CN([C@@H](C)CO)C(=O)Cc2cc(NS(=O)(=O)c3ccccc3)ccc2O[C@H]1CN(C)Cc1ccc(Oc2ccccc2)cc1	inactive
C[C@@H]1CN([C@@H](C)CO)C(=O)Cc2cc(NS(=O)(=O)c3ccc(F)cc3)ccc2O[C@H]1CN(C)Cc1ccc(-c2ccccc2)cc1	inactive
Cc1cn(-c2cc(NC(=O)c3ccc(C)c(Nc4nccc(-c5cnccn5)n4)c3)cc(C(F)(F)F)c2)cn1	active
C[C@H](CO)N1C[C@H](C)[C@H](CN(C)S(=O)(=O)c2ccccc2)Oc2ccc(NC(=O)CCC(F)(F)F)cc2CC1=O	inactive
C[C@@H]1CCCCO[C@H](CN(C)Cc2ccc(C(F)(F)F)cc2)[C@@H](C)CN([C@@H](C)CO)C(=O)c2cc(NS(=O)(=O)c3ccc(F)cc3)ccc2O1	inactive
C[C@H](CO)N1C[C@H](C)[C@@H](CN(C)Cc2ccc(Oc3ccccc3)cc2)Oc2ccc(NS(=O)(=O)c3ccccc3)cc2C1=O	inactive

Structure (SMILES)	cytotoxicity call
C[C@H]1CCCCO[C@@H](CN(C)Cc2ccc(C(=O)O)cc2)[C@@H](C)CN([C@@H](C)CO)C(=O)c2cc(NC(=O)c3ccccc3)ccc2O1	inactive
C[C@@H]1CN([C@@H](C)CO)C(=O)Cc2cc(NC(=O)Nc3ccc(F)cc3)ccc2O[C@@H]1CN(C)C(=O)Nc1ccc(C(F)(F)F)cc1	inactive
CC(C)[C@H]1C(=O)N[C@@H](CCCNC(=N)N)C(=O)NCC(=O)N[C@@H](CC(=O)O)C(=O)N[C@H](Cc2ccccc2)C(=O)N1C	inactive
O=C(CN1CCOCC1)N[C@@H]1CC[C@@H](CCNC(=O)C2CCC2)O[C@@H]1CO	inactive
Cc1ccc(S[C@]2(C(=O)NCCN3CCOCC3)CC(=O)N(Cc3ccccc3Cl)[C@@H]2c2ccc(CO)cc2I)cc1	inactive
C[C@H](CO)N1C[C@H](C)[C@@H](CN(C)C(=O)c2ccc3c(c2)OCO3)Oc2cc(-c3cncnc3)ccc2S1(=O)=O	inactive
CNC[C@H]1OCCCC[C@@H](C)Oc2ccc(NC(=O)Nc3cccc4ccccc34)cc2C(=O)N([C@H](C)CO)C[C@@H]1C	inactive
C[C@@H]1CCCCO[C@@H](CN(C)C(=O)Nc2cccc3ccccc23)[C@H](C)CN([C@@H](C)CO)C(=O)c2cc(NS(=O)(=O)c3ccc(Cl)cc3)ccc2O1	inactive
Cc1ccc(CSc2nnc(CCN)o2)cc1	inactive
O=C(C[C@@H]1C[C@H]2c3cc(NC(=O)Nc4ccc(C(F)(F)F)cc4)ccc3O[C@H]2[C@H](CO)O1)NCc1cc(F)ccc1F	inactive
C[C@@H]1CN([C@H](C)CO)C(=O)c2cc(NC(=O)Nc3ccc(C(F)(F)F)cc3)ccc2O[C@@H]1CN(C)CC1CCCCC1	active
COc1ccc(COC[C@@]23Oc4ccccc4[C@@H](NC(=S)N2C)[C@@H]3CO[Si](C)(C)C(C)(C)C)cc1	inactive
Cc1ccc(S(=O)(=O)N(C)C[C@H]2OCCCC[C@H](C)Oc3ccc(NC(=O)Nc4ccc(C(F)(F)F)cc4)cc3C(=O)N([C@H](C)CO)C[C@H]2C)cc1	inactive
COC(=O)C[C@H]1CC[C@@H]2[C@H](COC[C@@H](O)CN2S(=O)(=O)c2ccc(F)cc2)O1	inactive
Cc1noc(C)c1NC(=O)Nc1ccc2c(c1)CC(=O)N([C@H](C)CO)C[C@H](C)[C@H](CN(C)Cc1ccc(C(F)(F)F)cc1)O2	inactive
C[C@H]1CN([C@@H](C)CO)C(=O)Cc2cc(NS(=O)(=O)c3ccccc3)ccc2O[C@@H]1CN(C)Cc1ccc(Cl)c(Cl)c1	inactive
Cc1ccc(S(=O)(=O)N(C)C[C@H]2Oc3ccc(NC(=O)Nc4ccc(C(F)(F)F)cc4)cc3C(=O)N([C@@H](C)CO)C[C@@H]2C)cc1	inactive
CN(C)C1CCN(C(=O)c2cnc(-c3noc4cc(-c5cccc(C(F)(F)F)c5)ccc34)s2)CC1	active
COc1ccc(S(=O)(=O)Nc2ccc3c(c2)C(=O)N([C@H](C)CO)C[C@@H](C)[C@@H](CN(C)S(C)(=O)=O)O3)cc1	inactive
CCCC#Cc1ccc2c(c1)O[C@@H](CN(C)Cc1ccc3c(c1)OCO3)[C@@H](C)CN([C@@H](C)CO)S2(=O)=O	inactive
C[C@H](CO)N1C[C@H](C)[C@H](CN(C)Cc2ccc(Cl)c(Cl)c2)Oc2ccc(NC(=O)Nc3ccc4c(c3)OCO4)cc2CC1=O	active
